Test results published in PubChem BioAssay.
Active and inactive are the calls of the source. Unless noted, no rule for the calls is given here.

What was measured:
[1] = system: Wnt5a (protein binding on small-molecule microarray); experiment: small molecules binding Wnt5a protein – biophysical, small-molecule microarray, 635/667 nm fluorescence, primary screen (AID 1142); details: 635 nm fluorescence, higher = more signal;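 also: fluorescence read at 667 nm with signal to noise per printed feature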
[2] = ATP-based viability of Huh7 replicon cells – cell-based, CellTiter-Glo luminescence, basal, 48 h, cytotoxicity control for HCV replication inhibitor project, primary screen (AID 1143); details: higher = more signal, called active from +8 up or from −8 down;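 also: Huh7 hepatoma cells carrying a hepatitis C replication reporter with no stimulus; test concentration not given here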
[3] = Pseudomonas biofilm growth suppression – PAO1 strain, BacTiter-Glo luminescence, LB-PBS, primary screen (AID 1144); details: P. aeruginosa PAO1 biofilm, 12 h, higher = more signal
[4] = basal CRE-LacZ reporter activity in PC12 – cell-based, unstimulated, primary screen (AID 1145); details: no forskolin, luminescence, 4.5 h, higher = more signal, called active from +8 up or from −8 down
[5] = forskolin-driven CRE-LacZ activity in PC12 – cell-based, CRE-LacZ reporter, forskolin-stimulated, primary screen (AID 1146); details: luminescence, 4.5 h, higher = more signal, called active from +8 up or from −8 down;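 also: PC12 cells with 6xCRE LacZ reporter stimulated by forskolin 10 µM; beta-galactosidase reporter signal reflecting CREB driven transcription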
[6] = target: Streptavidin (Streptomyces avidinii) (UniProt P22629); experiment: compounds binding control protein streptavidin – biophysical, small-molecule microarray, 635/667 nm fluorescence, artefact control for SMM compound annotation, primary screen (AID 1147); details: higher = more signal;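 also: signal reflects streptavidin binding to arrayed compounds as a control protein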
[7] = probe aInhba binding on compound microarray – biochemical, small-molecule microarray, 635/667 nm fluorescence, primary screen (AID 1148); details: higher = more signal;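 also: score merges 667nm spot fluorescence with signal-to-noise for antibody binding to printed compounds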
Torsin-1A (Homo sapiens) [8] = target: Torsin-1A (Homo sapiens) (UniProt O14656); experiment: TOR1A wild-type binding on microarray – cell lysate, small-molecule microarray, lysate, 635/667 nm, primary screen (AID 1149); details: COS7 hTOR1A-WT lysate, 635 nm fluorescence, higher = more signal
Torsin-1A (Homo sapiens) [9] = target: Torsin-1A (Homo sapiens) (UniProt O14656); experiment: torsin A mutant lysate binding on microarrays – cell lysate, small-molecule microarray, COS7 lysate, 635/667 nm fluorescence, primary screen (AID 1150); details: COS7 hTOR1A mutant lysate, 635 nm fluorescence, higher = more signal;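 also: score pools 667 nm emission and signal to noise measuring lysate protein binding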
[10] = system: Sonic hedgehog protein (Shh); experiment: Sonic hedgehog microarray binding compounds – biochemical, small-molecule microarray, 635/667 nm fluorescence, primary screen (AID 1151); details: 635 nm fluorescence, higher = more signal;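 also: Shh protein binding to compounds spotted on small-molecule microarray slides; score combines spot fluorescence intensity with signal-to-noise across triplicate slides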
[11] = optical density shifts of acrAB sulA E. coli – strain DRC41, OD650, 48 h, E. coli filamentation inducer project, primary screen (AID 1152); details: higher = more signal, called active from +8 up or from −8 down;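 also: E. coli MC1000 strain DRC41 lacking acrAB efflux pump and sulA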
[12] = probe aLefty1 binding on compound microarray – biochemical, small-molecule microarray, 635/667 nm fluorescence, primary screen (AID 1153); details: higher = more signal;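 also: score merges spot fluorescence with signal-to-noise ratio from the scanned slide images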
[13] = plasmodial surface anion channel blockers, osmotic lysis – cell-based, P. falciparum Indochina, OD700, 1 h, primary screen (AID 1154); details: P. falciparum Indochina infected RBC osmotic lysis, higher = more signal, called active from +8 up or from −8 down
[14] = plasmodial surface anion channel blockers, osmotic lysis – cell-based, P. falciparum Indochina, OD700, 2 h, primary screen (AID 1155);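 also: lysis reports solute entry through the parasite surface anion channel PSAC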; details: P. falciparum Indochina infected erythrocytes, higher = more signal, called active from +8 up or from −8 down
[15] = changes in parasitized red cell lysis, either direction – P. falciparum Indochina, OD700, 3 h, PSAC antagonist project, primary screen (AID 1156); details: P. falciparum-infected erythrocytes, osmotic lysis, higher = more signal, called active from +8 up or from −8 down
[16] = plasmodial surface anion channel blockers, osmotic lysis – cell-based, P. falciparum Indochina, OD700, 18 h, primary screen (AID 1157); details: P. falciparum Indochina infected erythrocytes, osmotic lysis OD700, 18 h; higher = more signal, called active from +8 up or from −8 down
[17] = S6 kinase pathway phospho-S6 level changes – cell-based, A549, cytoblot, luminescence, serum-stimulated, primary screen (AID 1158); details: 5 h, higher = more signal;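 also: serum-stimulated A549 lung adenocarcinoma cells; signal is phosphorylated S6 detected by cytoblot immunostaining with HRP secondary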
[18] = target: NADPH oxidase 2 (Homo sapiens) (UniProt P04839); experiment: compounds shifting NOX2 Amplex Red fluorescence – cell-based, HEK293-NOX2, PMA-stimulated, NOX inhibitor project, primary screen (AID 1159); details: 45 min, higher = more signal, called active from +8 up or from −8 down; also: test concentration not given here
[19] = target: NADPH oxidase 4 (Homo sapiens) (UniProt Q9NPH5); experiment: compounds shifting NOX4 Amplex Red fluorescence – cell-based, HEK293-NOX4, tetracycline-induced, NOX inhibitor project, primary screen (AID 1160); details: HEK293-NOX4, Amplex Red H2O2 fluorescence, 45 min; higher = more signal, called active from +8 up or from −8 down
[20] = target: NADPH oxidase 5 (Homo sapiens) (UniProt Q96PH1); experiment: compounds shifting NOX5 Amplex Red fluorescence – cell-based, HEK293-NOX5, NOX inhibitor project, primary screen (AID 1161); details: HEK293-NOX5, ionomycin, 45 min, higher = more signal
Sequence of NADPH oxidase 5 (Homo sapiens) (Q96PH1 whole entry, looked up): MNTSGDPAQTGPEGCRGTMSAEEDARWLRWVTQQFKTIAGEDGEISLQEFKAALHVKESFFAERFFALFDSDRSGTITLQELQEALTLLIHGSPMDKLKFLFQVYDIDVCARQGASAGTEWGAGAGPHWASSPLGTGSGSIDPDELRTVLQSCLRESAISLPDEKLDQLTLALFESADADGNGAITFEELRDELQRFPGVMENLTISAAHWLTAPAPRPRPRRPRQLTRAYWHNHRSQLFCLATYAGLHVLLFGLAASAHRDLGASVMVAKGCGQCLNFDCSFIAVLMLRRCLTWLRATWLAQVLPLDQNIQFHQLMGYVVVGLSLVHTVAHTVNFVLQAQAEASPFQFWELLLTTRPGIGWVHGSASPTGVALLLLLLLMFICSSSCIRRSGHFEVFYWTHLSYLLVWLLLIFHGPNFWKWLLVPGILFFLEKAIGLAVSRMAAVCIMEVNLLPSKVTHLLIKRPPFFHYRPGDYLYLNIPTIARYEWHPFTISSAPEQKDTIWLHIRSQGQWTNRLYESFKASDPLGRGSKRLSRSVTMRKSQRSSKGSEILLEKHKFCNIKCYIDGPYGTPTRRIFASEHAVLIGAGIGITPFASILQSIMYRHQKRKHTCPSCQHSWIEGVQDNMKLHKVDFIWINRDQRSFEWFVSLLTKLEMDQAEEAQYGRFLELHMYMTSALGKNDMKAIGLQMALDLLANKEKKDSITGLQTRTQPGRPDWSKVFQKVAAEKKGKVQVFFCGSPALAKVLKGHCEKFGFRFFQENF

Sequence of Torsin-1A (Homo sapiens) (O14656 whole entry, looked up): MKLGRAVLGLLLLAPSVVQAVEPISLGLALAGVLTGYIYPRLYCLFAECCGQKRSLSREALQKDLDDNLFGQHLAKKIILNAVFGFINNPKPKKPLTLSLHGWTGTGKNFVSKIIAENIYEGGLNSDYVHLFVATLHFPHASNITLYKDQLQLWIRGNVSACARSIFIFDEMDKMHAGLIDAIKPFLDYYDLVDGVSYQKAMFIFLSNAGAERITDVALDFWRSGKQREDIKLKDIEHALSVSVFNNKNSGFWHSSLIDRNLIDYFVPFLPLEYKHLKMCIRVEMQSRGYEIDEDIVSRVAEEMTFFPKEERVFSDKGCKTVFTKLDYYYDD
Sequence of NADPH oxidase 4 (Homo sapiens) (Q9NPH5 whole entry, looked up): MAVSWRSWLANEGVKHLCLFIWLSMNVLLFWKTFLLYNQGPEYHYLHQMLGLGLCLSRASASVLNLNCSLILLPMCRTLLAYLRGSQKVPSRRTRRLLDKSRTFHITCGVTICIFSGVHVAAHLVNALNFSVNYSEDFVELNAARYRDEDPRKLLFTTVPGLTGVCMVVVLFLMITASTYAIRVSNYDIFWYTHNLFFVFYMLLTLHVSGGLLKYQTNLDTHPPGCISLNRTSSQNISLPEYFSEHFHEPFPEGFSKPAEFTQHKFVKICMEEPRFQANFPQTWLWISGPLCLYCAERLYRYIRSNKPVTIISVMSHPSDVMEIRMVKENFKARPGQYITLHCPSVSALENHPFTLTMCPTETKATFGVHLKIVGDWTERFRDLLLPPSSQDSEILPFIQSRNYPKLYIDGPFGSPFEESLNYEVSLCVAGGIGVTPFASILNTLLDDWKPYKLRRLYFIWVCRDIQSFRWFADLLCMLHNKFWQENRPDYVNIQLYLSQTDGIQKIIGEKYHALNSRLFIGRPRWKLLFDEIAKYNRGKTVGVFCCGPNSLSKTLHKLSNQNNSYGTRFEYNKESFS
Sequence of NADPH oxidase 2 (Homo sapiens) (P04839 whole entry, looked up): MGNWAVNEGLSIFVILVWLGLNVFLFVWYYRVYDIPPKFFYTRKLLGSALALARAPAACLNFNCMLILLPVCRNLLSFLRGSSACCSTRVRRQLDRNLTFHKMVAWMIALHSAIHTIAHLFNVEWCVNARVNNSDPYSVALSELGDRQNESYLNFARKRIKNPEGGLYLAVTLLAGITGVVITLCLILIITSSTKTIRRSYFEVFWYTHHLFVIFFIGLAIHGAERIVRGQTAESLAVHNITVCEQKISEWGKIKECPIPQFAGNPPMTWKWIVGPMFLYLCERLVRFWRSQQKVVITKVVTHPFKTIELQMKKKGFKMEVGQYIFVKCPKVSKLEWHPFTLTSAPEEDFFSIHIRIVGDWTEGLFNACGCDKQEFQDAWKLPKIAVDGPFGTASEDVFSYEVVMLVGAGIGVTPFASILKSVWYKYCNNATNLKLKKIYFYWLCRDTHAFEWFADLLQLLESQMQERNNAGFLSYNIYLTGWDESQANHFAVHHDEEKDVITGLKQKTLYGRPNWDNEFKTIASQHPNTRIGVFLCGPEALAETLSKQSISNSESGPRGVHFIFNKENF
Sequence of Streptavidin (Streptomyces avidinii) (P22629 whole entry, looked up): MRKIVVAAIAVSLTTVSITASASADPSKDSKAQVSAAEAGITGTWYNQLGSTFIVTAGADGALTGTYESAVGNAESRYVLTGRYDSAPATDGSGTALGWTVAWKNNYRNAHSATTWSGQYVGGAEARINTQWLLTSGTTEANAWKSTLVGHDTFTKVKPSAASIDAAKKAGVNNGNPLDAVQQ

| SMILES | composite z-score [1] | z-score [2] | z-score [3] | z-score [4] | z-score [5] | composite z-score [6] | composite z-score [7] | composite z-score (Torsin-1A (Homo sapiens) [8]) | composite z-score (Torsin-1A (Homo sapiens) [9]) | composite z-score [10] | z-score [11] | composite z-score [12] | z-score [13] | z-score [14] | z-score [15] | z-score [16] | z-score [17] | z-score [18] | z-score [19] | z-score [20] |
| --- | --- | --- | --- | --- | --- | --- | --- | --- | --- | --- | --- | --- | --- | --- | --- | --- | --- | --- | --- | --- |
| C#CCCCON=C1[C@H]2CCn3c(=O)n([C@@H](CC)c4ccccc4)c(=O)n3[C@H]2[C@H](O)[C@@H]2O[C@H]12 | 0.352 | 0.222 (inactive) | 0.453 (inactive) | 1.15 (inactive) | 0.253 (inactive) | 0.017 | -0.045 | -0.0784 | 0.472 | 0.441 | -1.02 (inactive) | -0.101 | 0.957 (inactive) | 0.193 (inactive) | 0.461 (inactive) | 0.0103 (inactive) | 1.09 | 1.29 (inactive) | 0.633 (inactive) | 1.12 |
| CO[C@H]1COC(=O)CCC[C@H](C)[C@H](OC)COC(=O)CC=C[C@@H]1C | -0.225 | -1.15 (inactive) | -0.339 (inactive) | -1.29 (inactive) | -0.46 (inactive) | 0.116 | -0.154 | 1.78 | 1.64 | 1.79 | 0.928 (inactive) | -0.0626 | -0.972 (inactive) | -1.26 (inactive) | 0.232 (inactive) | -1.45 (inactive) | 1.18 | -0.0777 (inactive) | 0.862 (inactive) | 0.381 |
| CC(=O)OC[C@H]1O[C@H](C#CCC2CCCCC2)C=C[C@@H]1OC(C)=O | 0.293 | -2.43 (inactive) | 0.135 (inactive) | 0.105 (inactive) | 0.483 (inactive) | 0.176 | -0.0589 | 0.419 | 0.96 | 1.17 | 0.457 (inactive) | -0.19 | 2.09 (inactive) | 0.138 (inactive) | 0.0473 (inactive) | 0.125 (inactive) | -0.274 | 0.217 (inactive) | 0.556 (inactive) | 1.74 |
| Cc1cc(C)c(-c2cc([C@H](C)ON=C[C@@H](C)[C@H](OCc3ccccc3)C(C)C)on2)c(C)c1 | -0.18 | -0.295 (inactive) | 1.45 (inactive) | 0.0944 (inactive) | -0.549 (inactive) | 0.0366 | -0.242 | -0.477 | -0.273 | -0.16 | -0.3 (inactive) | -0.0501 | 0.859 (inactive) | 0.541 (inactive) | -0.831 (inactive) | 0.195 (inactive) | -0.408 | -0.467 (inactive) | -0.299 (inactive) | -0.45 |
| O=C1[C@H]2[C@H]3[C@H](O)[C@H](O)CC(=NOC[C@@H](O)COCc4ccco4)[C@@H]3CC[C@H]2C(=O)N1Cc1ccccc1 | -0.0051 | -1.65 (inactive) | 0.969 (inactive) | -0.294 (inactive) | 0.183 (inactive) | -0.153 | -0.186 | 3.04 | 1.92 | 0.399 | 0.119 (inactive) | 0.185 | 28.6 (active) | 4.72 (inactive) | 0.618 (inactive) | 1.21 (inactive) | -0.585 | -1.69 (inactive) | -0.3 (inactive) | -0.858 |
| C[C@@H]1CC[C@H]2C(=O)N3[C@@H](CC[C@@H](C)[C@@H]3c3ccc(Br)cc3)C(=O)N2[C@H]1c1ccc(Br)cc1 | 0.113 | -1.1 (inactive) | 1.21 (inactive) | 0.198 (inactive) | 0.929 (inactive) | 0.146 | -0.0719 | 1.05 | 0.626 | 0.233 | -1.09 (inactive) | -0.0099 | 4.4 (inactive) | 1.07 (inactive) | 0.121 (inactive) | 0.689 (inactive) | 0.448 | 1.79 (inactive) | -1.8 (inactive) | 0.819 |
| O=C1[C@H]2[C@H]3[C@H](O)[C@H](O)CC(=NOCc4ccccc4)[C@H]3CC[C@H]2C(=O)N1C1CCCCC1 | -0.0056 | -1.79 (inactive) | 0.415 (inactive) | 0.52 (inactive) | -0.262 (inactive) | 0.457 | -0.0917 | 0.161 | 1.03 | 0.449 | -0.135 (inactive) | -0.0222 | 21.3 (active) | 2.36 (inactive) | 0.43 (inactive) | 0.842 (inactive) | -0.441 | -0.622 (inactive) | -1.09 (inactive) | -4.07 |
| O=C1C=C[C@@H](O)[C@@H]2[C@@H]3C(=O)N(Cc4ccc5c(c4)OCO5)C(=O)[C@@H]3CC[C@@H]12 | 0.538 | -0.655 (inactive) | 0.917 (inactive) | -0.567 (inactive) | -0.332 (inactive) | 0.283 | -0.307 | 0.376 | 0.123 | 0.499 | 0.038 (inactive) | -0.0061 | 1.26 (inactive) | -0.0262 (inactive) | -0.556 (inactive) | 0.379 (inactive) | 0.182 | 1.41 (inactive) | -1.55 (inactive) | -0.372 |
| CCOC(=O)[C@H](CC(C)C)NC(=O)CCC1CC(OC(=O)NCCc2ccc(F)cc2)CC2(CCCC(COC(=O)NCc3cccc4ccccc34)O2)O1 (stereo not given in full) | -0.165 | -0.731 (inactive) | -0.596 (inactive) | -0.889 (inactive) | 1.01 (inactive) | 1.57 | -0.131 | -0.169 | 0.184 | 0.601 | -0.14 (inactive) | -0.147 | 15.2 (active) | 3.27 (inactive) | -1.34 (inactive) | 0.344 (inactive) | 0.927 | 0.135 (inactive) | 0.378 (inactive) | -0.0307 |
| CCOC(=O)NN=C1C[C@@H](O)[C@@H](O)[C@@H]2[C@@H]3C(=O)N(CC)C(=O)[C@@H]3CC[C@H]12 | 0.0375 | 0.383 (inactive) | 0.345 (inactive) | -0.656 (inactive) | -0.628 (inactive) | 0.0571 | -0.252 | 0.399 | 0.441 | 0.0046 | 0.539 (inactive) | -0.286 | -0.259 (inactive) | 0.072 (inactive) | -0.466 (inactive) | 0.182 (inactive) | -0.404 | -1.28 (inactive) | 0.199 (inactive) | 0.534 |
| CCCCOC(OCCCC)C(O)CSc1ccc2ccccc2c1 (stereo not given) | 0.133 | -0.657 (inactive) | -0.315 (inactive) | 1.01 (inactive) | 0.257 (inactive) | 0.465 | -0.282 | 0.453 | -0.0078 | 0.789 | 0.278 (inactive) | -0.103 | 5.46 (inactive) | 0.667 (inactive) | -1.43 (inactive) | 0.248 (inactive) | -0.455 | -0.28 (inactive) | -0.657 (inactive) | -3.7 |
| CC(CCC(=O)OC[C@H]1O[C@H](C#Cc2ccccc2)C=C[C@@H]1Oc1ccc(C)cc1)=NO[C@H](C)c1cn([C@@H]2COC[C@H]2O)nn1 | -0.0352 | -0.783 (inactive) | -0.763 (inactive) | 3.17 (inactive) | -0.0087 (inactive) | 0.197 | -0.101 | 0.587 | 0.326 | 0.39 | -0.6 (inactive) | -0.191 | 26.8 (active) | 3.78 (inactive) | 1.38 (inactive) | -0.643 (inactive) | 1.2 | -2.39 (inactive) | -0.358 (inactive) | -3.36 |
| Cc1ccc2[nH]c3nc(CCCn4ccnc4-c4ccccc4)nnc3c2c1 | 0.181 | -0.317 (inactive) | 0.892 (inactive) | -0.435 (inactive) | -0.815 (inactive) | 0.857 | 0.157 | 0.443 | 0.807 | 1.18 | 0.369 (inactive) | 0.0072 | 8.16 (active) | 0.751 (inactive) | 0.632 (inactive) | 0.322 (inactive) | -0.903 | -0.137 (inactive) | -0.375 (inactive) | -1.14 |
| CCOC(=O)[C@H](Cc1ccccc1)NC(=O)CCC1CC(OC(=O)NCCc2ccc(F)cc2)CC2(CCCC(COC(=O)NCCC(C)C)O2)O1 (stereo not given in full) | 0.446 | 0.0118 (inactive) | -0.275 (inactive) | 1.09 (inactive) | 0.956 (inactive) | 0.496 | -0.183 | 0.0817 | 0.34 | 1.68 | -0.15 (inactive) | 0.145 | -1.5 (inactive) | -0.302 (inactive) | 0.005 (inactive) | 0.0777 (inactive) | 0.429 | -0.0979 (inactive) | 0.397 (inactive) | 0.7 |
